Data reported in PubChem BioAssay (NCATS).
Results filed as inconclusive are left out. Entries that show only a call come without a potency. A number with no mark means an inactive call. Calls of active or inactive are those of the source. Calls follow the shape of the dose curve; as a rule, active = well fitted inhibition curve with a large enough effect; inconclusive = small, poorly fitted or top-dose-only effect; inactive = flat fitted curve, though single readings scatter.

tested on: Zika virus NS2B-NS3 protease; test: Primary screen GU AMC qHTS for Zika virus inhibitors (AID 1347154); conditions: Zika NS2B-NS3 unlinked protease, AMC fluorogenic substrate; series mostly up to 54.1 µM; also: nearly all actives have a fitted effect of over 70% in size
Description: Avindra Nath, Ph.D., National Institute of Neurological Disorders and Stroke (NINDS), Bethesda, MD
Radhakrishnan Padmanabhan, Ph.D., Georgetown University (GU), Washington D.C.
Zika Virus causes congenital defects, including microcephaly and is associated with Guillain-Barre syndrome, eningoencephalitis and myelitis in infected adult. […] Using a target-based approach, we hope to establish a screening paradigm to uncover novel, cell-active NS2B-NS3 protease (Zika Virus) specific inhibitors from NCATS' collection of small molecules using qHTS.
Early Translation Branch (ETB)
National Center for Advancing Translational Sciences (NCATS), Rockville, MD
National Institute of Health (NIH), Bethesda, Maryland
Padmanabhan lab provided the NS2B hydrophilic domain and NS3 protease domain in a noncovalent complex used for the unlinked assay. Control compound aprotinin is obtained from Thermo Scientific (#78432; Waltham, Massachusetts). NS2B-NS3 AMC substrate (Bz-Nle-Lys-Arg-Arg-AMC; Nle-KRR-AMC) purchased from Bachem (#I-1995; Torrance, CA). Ac-VKTGKR-AMC purchased from Genscript or Bachem, Ac-FAAGKR-AMC purchased from Genscript, Ac-GLVKRR-AMC purchased from Genscript, Ac-LKKR-AMC purchased from Genscript.
GU AMC unlinked NS2B-NS3 protease qHTS protocol
Briefly, 3 microL of Zika virus unlinked NS2B-NS3 protease (25 nM for linked final concentration), in assay buffer (10 mM Tris-HCl pH 8.0 with 0.01% Tween 20) was dispensed into a 1,536-well solid-bottom black plate (Greiner Bio One, Monroe, NC). […] Plates were then read immediately on a ViewLux High-throughput CCD imager (PerkinElmer, Waltham, MA) equipped with standard UV fluorescence optics (340(30) nm excitation, 450(20) nm emission) then incubated (room temperature, protected from light) for 15 minutes (~20% conversion). The change in fluorescence intensity over the 15-minute reaction period was normalized against no-inhibitor and no-enzyme controls and the resulting percent inhibition data were fitted to a 4-parameter Hill equation. Aprotinin was used as the intraplate control.
Potency is read from the fitted curve at half-maximal effect.

Row | Compound | Potency | activity change, negative = inhibition
1 | CC(=O)Nc1ccn(C2COC(COC(=O)c3ccccc3)O2)c(=O)n1 (stereo not given) | inactive | 
2 | CCN1CCN(C(=O)N[C@@H](C(=O)N[C@@H]2C(=O)N3[C@@H]2SC(C)(C)[C@H]3C(=O)O)c2ccccc2)C(=O)C1=O | inactive | 
3 | O=[N+]([O-])c1cncn1CCN1CCOCC1 | inactive | 
4 | c1ccc2c(c1)CCc1ccccc1N2 | inactive | 
5 | Cc1ccc(/C=N/n2c(-c3ccccc3)csc2=S)cc1 | inactive | 
6 | CN1C(=O)c2ccccc2C1=O | inactive | 
7 | O=C(CCCl)NCc1ccccc1 | inactive | 
8 | C=CCOc1cc(Cl)ccc1C(=O)NCCN(CC)CC | inactive | 
9 | Fc1ccc(C(c2ccc(F)cc2)N2CCNCC2)cc1 | inactive | 
10 | O=[N+]([O-])c1nccn1CO[C@@H](CO)[C@H](O)CO | inactive | 
11 | CC1CCCCN1CCCOC(=O)c1ccc(OC2CCCCC2)cc1 (stereo not given) | inactive | 
12 | COc1ccc2nc(SCc3ncc(C)c(OC)c3C)[nH]c2c1 | inactive | 
13 | OC(CCCN1CCCCC1)(c1ccccc1)c1ccccc1 | inactive | 
14 | N=C(N)c1ccc(OCCCOc2ccc(C(=N)N)cc2)cc1 | inactive | 
15 | Nc1ncnc2n[nH]c(Nc3ccc(F)cc3)c12 | inactive | 
16 | CCN(CC)CC(=O)OCC(=O)[C@@]1(O)CC[C@H]2[C@@H]3CCC4=CC(=O)CC[C@]4(C)[C@H]3[C@@H](O)C[C@@]21C | inactive | 
17 | CC1CN(c2cc3c(cc2F)c(=O)c(C(=O)O)cn3-c2ccc(F)cc2F)CCN1 (stereo not given) |  | -3.57% [at 4.99 µM]
18 | COc1ccc(CCC(C)=O)cc1 | inactive | 
19 | COc1ccc([C@@H]2Sc3ccccc3NC(=O)[C@@H]2O)cc1 | inactive | 
20 | CC(C)(Oc1ccc(Cl)cc1)C(=O)OCCCOC(=O)C(C)(C)Oc1ccc(Cl)cc1 | inactive | 

Row | Compound | Potency | activity change, negative = inhibition
21 | C/C(=N\O)[C@@H](C)NCC(C)(C)CN[C@H](C)/C(C)=N/O | inactive | 
22 | O=C(OCC1(COC(=O)c2cccnc2)CCCC(COC(=O)c2cccnc2)(COC(=O)c2cccnc2)C1O)c1cccnc1 | inactive | 
23 | CNC(=O)c1c(I)c(NC(C)=O)c(I)c(C(=O)O)c1I | inactive | 
24 | CCOC(=O)N1CCC(n2c(=O)[nH]c3cc(Cl)ccc32)CC1 | inactive | 
25 | Nc1cccc2c(N)cccc12 | 36.9 µM (active) | 
26 | CCCCCCCCCCCC[N+](C)(C)Cc1ccccc1 | inactive | 
27 | O=C(CCC1CCN(Cc2ccccc2)CC1)c1ccc2c(c1)NCCCC2 | inactive | 
28 | CCCCNc1ccc(C(=O)OCCN(CC)CC)cc1 | inactive | 
29 | COC(=O)/C=C\C(=O)OC | inactive | 
30 | Cc1ccc(C(C)OC(=O)C2(C)CCC(C(=O)O)C2(C)C)cc1 (stereo not given) | inactive | 
31 | Cc1onc(-c2c(Cl)cccc2Cl)c1C(=O)Cl | inactive | 
32 | CN(C)CCCOC1(Cc2ccccc2)CCCCCC1 | inactive | 
33 | COc1cc(OC)nc(O[C@H](C(=O)O)C(OC)(c2ccccc2)c2ccccc2)n1 | inactive | 
34 | Nc1nc(=O)n([C@@H]2O[C@H](CO)[C@@H](O)[C@@H]2F)cc1I | inactive | 
35 | CO[C@@H]1[C@@H](OC)[C@H](C)[C@@](O)(CC(=O)O)O[C@H]1[C@H](C)[C@H]1O[C@@]2(CC[C@@](C)([C@H]3CC[C@@](C)([C@@H]4O[C@@H]([C@H]5O[C@](C)(O)[C@H](C)C[C@@H]5C)C[C@@H]4OC4C[C@H](OC)[C@@H](OC)[C@H](C)O4)O3)O2)C[C@H](O)[C@H]1C (stereo not given in full) | inactive | 
36 | OC1(c2ccc(Cl)cc2)CCNCC1 | inactive | 
37 | CC(C)NC(=O)c1ccc(C=O)cc1 | inactive | 
38 | CN1[C@@H]2CC[C@H]1CC(NC(=O)n1c(=O)[nH]c3ccccc31)C2 (stereo not given in full) | inactive | 
39 | O=c1[nH]c(=O)n([C@H]2O[C@H](CO)[C@@H](O)[C@@H]2O)cc1/C=C\Br | inactive | 
40 | O=C(O)CCC(=O)OC[C@@H](NC(=O)C(Cl)Cl)[C@H](O)c1ccc([N+](=O)[O-])cc1 | inactive | 
